CHX counter = counter-screen hit for Shiga toxin inhibitors, cycloheximide. cell reporter, cycloheximide protein synthesis inhibition counterscreen. max response, %. 12% of 300,000 active. AID 2314; in the data active = max response mostly above about 13%, no sharp cut-off; inactive = mostly below about 14%; note: read at 38.3 µM for the half of the compounds with a filed dose; 0% is about no effect
Sm TGR inh = blocks Schistosoma mansoni thioredoxin glutathione reductase; Q962Y6; purified TGR, DTNB reduction, TNB absorbance 405 nm; Potency, µM (doses to about 114 µM), for inactives: at the highest dose activity change, negative = inhibition, actives largely listed as inhibitors; 3% of 360,000 active; note: potency is the fitted concentration of half-maximal effect; % is set by controls: 0 for no effect and ±100 for the full control effect; nearly all actives have a fitted effect of over 60% in size
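TGR 20 nM + NADPH 100 uM (dispensed conc.), cpd preinc 15 min RT; start with NADPH (500 uM addition) then DTNB (15 mM addition). Kinetic TNB absorbance, 405 nm filter. Four-parameter Hill fit across titration.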
LmPK inhibitor = blocks Leishmania mexicana pyruvate kinase activity; Q27686; AID 1721; purified LmPK, Kinase-Glo ATP luminescence, 1 h; 0.37% of 290,000 active; Potency, µM (titrated, usually from 57.5 µM), without a hit: top-dose activity change, negative = inhibition, actives largely listed as inhibitors; note: potency is the fitted concentration of half-maximal effect; % is set by controls: 0 for no effect and ±100 for the full control effect
Target sequence (Q27686 whole entry, looked up): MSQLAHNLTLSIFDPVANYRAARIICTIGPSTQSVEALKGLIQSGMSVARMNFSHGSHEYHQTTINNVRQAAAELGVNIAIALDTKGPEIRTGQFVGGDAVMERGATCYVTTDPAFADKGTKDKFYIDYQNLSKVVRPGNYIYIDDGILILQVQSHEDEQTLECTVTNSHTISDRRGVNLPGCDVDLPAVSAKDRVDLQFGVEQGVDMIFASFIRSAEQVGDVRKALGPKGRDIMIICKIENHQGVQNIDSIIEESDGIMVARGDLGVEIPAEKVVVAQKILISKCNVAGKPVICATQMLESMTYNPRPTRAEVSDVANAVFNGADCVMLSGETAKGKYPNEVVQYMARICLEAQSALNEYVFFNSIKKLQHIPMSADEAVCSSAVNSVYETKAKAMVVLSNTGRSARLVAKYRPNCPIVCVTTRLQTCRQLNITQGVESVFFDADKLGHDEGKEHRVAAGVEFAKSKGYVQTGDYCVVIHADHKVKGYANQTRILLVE
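Screened at intermediate enzyme activity to detect both inhibitors and activators: LmPK at 0.1 nM, with a 0.5 nM enzyme column as activation reference. PEP 0.5 mM, ADP 0.1 mM; ATP detected by luminescence after 1 h.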
TbPYK inhibitor = blocks Trypanosoma brucei pyruvate kinase | Q57TT1 | TbPYK enzyme, Kinase-Glo Plus ATP luminescence, 45 min | Potency, µM (titrated, usually from 76.8 µM), for inactives: at the top dose activity, negative = inhibition, actives largely listed as inhibitors | 0.12% of 410,000 active; note: potency is the fitted concentration of half-maximal effect; % is set by controls: 0 for no effect and ±100 for the full control effect; nearly all actives have a fitted effect of over 50% in size
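Activity of T. brucei pyruvate kinase was followed by Kinase-Glo Plus luminescence after the enzyme reacted 45 min at room temperature with 130 uM ADP (final) and substrate. Test compounds were added before ADP at multiple concentrations.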
Giardia FBPA inh = blocks Giardia fructose-bisphosphate aldolase activity; purified Giardia FBPA; 0.71% of 290,000 active; Potency, µM (titrated, usually from 59.6 µM), inactives show at the highest dose activity, negative = inhibition, hits mostly inhibitors; note: potency is the fitted concentration of half-maximal effect; % is set by controls: 0 for no effect and ±100 for the full control effect; nearly all actives have a fitted effect of over 55% in size
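Giardia FBPA (40 nM reagent) was preincubated 10 min at RT with compound (up to 57.5 uM final), then substrate plus GAPDH/TPI/NAD/arsenate coupling system with diaphorase/resazurin was added; resorufin fluorescence (525/598 nm) was read after 20 min.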
Shiga toxin inh = Shiga toxin inhibition; Vero cells, Shiga toxin protein synthesis inhibition reporter; inhibition, % at 38.7 µM; 9.2% of 290,000 active; AID 2315; in the data active = inhibition mostly above about 28%, no sharp cut-off; inactive = mostly below about 43%; note: 0% is about no effect
* = called active by the depositor; [ ] = another dose, or the depositor's remark. The full list was thinned out, with hits kept by preference. Unless noted, calls come from the whole dose curve; as a rule, active = well fitted curve in the direction sought with a large enough effect; inconclusive = small, poorly fitted or top-dose-only effect, or another doubt; inactive = no such curve, though single readings can be large; an effect the other way counts as inactive or inconclusive.

How did NS(=O)(=O)c1ccc2c(c1)C1C=CCC1C(C1CC=CCC1)N2 (centres undefined) do in these assays?
CHX counter: -2; Sm TGR inh: inconclusive; LmPK inhibitor: -5%; TbPYK inhibitor: -13%; Giardia FBPA inh: inconclusive; Shiga toxin inh: -5

What do the screens show for `O=C(Nc1ccccc1Br)N1CCN2CCCCC2C1` (centres undefined)?
Sm TGR inh: 46%; TbPYK inhibitor: 2%

Results for O=C(Nc1ccc(N2CCCCC2)cc1)c1ccc(F)cc1 ?
CHX counter: 52*; Sm TGR inh: -12%; LmPK inhibitor: inconclusive; TbPYK inhibitor: -8%; Giardia FBPA inh: -2%; Shiga toxin inh: 77*

Results for CC(=O)c1ccc(S(=O)(=O)NCc2ccc(C(=O)NCC(c3ccccc3)N(C)C)cc2)cc1 (centres undefined) ?
CHX counter: 7; Sm TGR inh: 14µM*; LmPK inhibitor: 0%; TbPYK inhibitor: -4%; Giardia FBPA inh: 8%; Shiga toxin inh: 21

How did CCOc1ccccc1Nc1nc(-c2sc(C)nc2C)cs1 do in these assays?
CHX counter: 19*; Sm TGR inh: 0%; LmPK inhibitor: 7%; TbPYK inhibitor: -5%; Giardia FBPA inh: -5%; Shiga toxin inh: 48*

How did S=c1[nH]c2ccccc2o1 do in these assays?
CHX counter: 13*; LmPK inhibitor: 2%; TbPYK inhibitor: -13%; Giardia FBPA inh: -18%; Shiga toxin inh: 83*

Results for CCOc1ccccc1-n1nnnc1SCc1nc2ccccc2s1 ?
CHX counter: 48*; Sm TGR inh: 1%; LmPK inhibitor: 2%; TbPYK inhibitor: -13%; Giardia FBPA inh: -9%; Shiga toxin inh: 168*

What do the screens show for `Cc1[nH]c2c(ccc3cccnc32)c1C`?
CHX counter: 17*; Sm TGR inh: -17%; LmPK inhibitor: -1%; TbPYK inhibitor: 2%; Giardia FBPA inh: -14%; Shiga toxin inh: 41*

How did CCn1c2ccccc2c2cc(CN3CCN(Cc4ccc(Cl)cc4)CC3)ccc21 do in these assays?
Sm TGR inh: -2%; TbPYK inhibitor: 7%

What do the screens show for `Cc1cccc(-n2c3c(cc(-c4nc(-c5ccc(Cl)cc5)cs4)c2=O)C(=O)CC(C)(C)C3)c1`?
Sm TGR inh: 2%; TbPYK inhibitor: -7%

How did O=C(CSc1nnc(-c2cccnc2)n1Cc1ccccc1)NCc1ccco1 do in these assays?
CHX counter: -10; Sm TGR inh: 13µM*; LmPK inhibitor: 8%; TbPYK inhibitor: -1%; Giardia FBPA inh: -4%; Shiga toxin inh: -18

How did S=c1[nH]nc2ccc3ccccc3n12 do in these assays?
TbPYK inhibitor: 7.1µM*

Results for CSC1=NC(C)(C)C=C(/C=C/c2c(Cl)cccc2Cl)N1 ?
CHX counter: 18; Sm TGR inh: 16µM*; LmPK inhibitor: 2%; TbPYK inhibitor: -7%; Giardia FBPA inh: -19%; Shiga toxin inh: -6

Results for CSc1nc2ccc(NC(=O)c3ccccn3)cc2s1 ?
CHX counter: 38*; Sm TGR inh: -8%; LmPK inhibitor: -29%; TbPYK inhibitor: -14%; Giardia FBPA inh: 1%; Shiga toxin inh: 105*

How did COCCn1c(-c2ccc(C)cc2)nc2c(c(=O)c3ccccc3n2C)c1=O do in these assays?
TbPYK inhibitor: 3%

Results for CCC(C)NC(=O)c1cc2n(n1)CCCN(Cc1ccc(C)cc1)C2=O (centres undefined) ?
Sm TGR inh: -2%; TbPYK inhibitor: 0%

Results for Clc1ccc(CSc2cc3c(nn2)-c2ccccc2CC3)cc1 ?
CHX counter: 15*; Sm TGR inh: 12%; LmPK inhibitor: 2%; TbPYK inhibitor: -10%; Giardia FBPA inh: 1%; Shiga toxin inh: 50

What do the screens show for `CC1CCC/C(=C\c2ccc(O)cc2)C1=O` (centres undefined)?
TbPYK inhibitor: 2%

How did O=C(CC(=O)Nc1cccc(F)c1)Nc1cccc(F)c1 do in these assays?
CHX counter: -2; Sm TGR inh: -3%; LmPK inhibitor: -3%; TbPYK inhibitor: 0%; Giardia FBPA inh: 8%; Shiga toxin inh: 17

Results for COc1cccc(NC(=O)C2C3C=CC(O3)C2C(=O)O)c1 (centres undefined) ?
CHX counter: -2; Sm TGR inh: 35µM*; LmPK inhibitor: 2%; TbPYK inhibitor: 2%; Giardia FBPA inh: -12%; Shiga toxin inh: 4

Results for CCc1cccc(NC(=O)CCS(=O)(=O)c2cc3c4c(c2)CCN4C(=O)CC3)c1 ?
Sm TGR inh: 6%; TbPYK inhibitor: -4%

Results for CCOc1ccc2c(c1)ncn2Cc1ccccc1 ?
CHX counter: 24*; Sm TGR inh: 10%; LmPK inhibitor: -2%[11.5 µM]; TbPYK inhibitor: 2%; Giardia FBPA inh: 7%; Shiga toxin inh: 108*

How did O=C(CCl)Oc1ccc2occ(C(=O)c3cccs3)c2c1 do in these assays?
CHX counter: 39*; Sm TGR inh: inconclusive; LmPK inhibitor: -16%; TbPYK inhibitor: 4%; Giardia FBPA inh: 1%; Shiga toxin inh: 50

How did CCN(C(=O)CSc1cc(C)c2cccc(C)c2n1)C1CCS(=O)(=O)C1 (centres undefined) do in these assays?
CHX counter: -3; Sm TGR inh: 10%; LmPK inhibitor: 9%; TbPYK inhibitor: 5%; Giardia FBPA inh: 0%; Shiga toxin inh: -8

Results for CC(=O)Oc1ccc(C(=O)[C@H]2[C@H]3C(=O)N(c4ccccc4)C(=O)[C@H]3[C@@H]3C=CC=NN32)cc1 ?
CHX counter: 11; Sm TGR inh: inconclusive; LmPK inhibitor: 3%; TbPYK inhibitor: -10%; Giardia FBPA inh: inconclusive; Shiga toxin inh: -10

Results for COc1ccc2nc(NC(=O)Cc3cccs3)sc2c1 ?
CHX counter: 51*; Sm TGR inh: 7%; LmPK inhibitor: 0%; TbPYK inhibitor: -16%; Giardia FBPA inh: -6%; Shiga toxin inh: 152*

What do the screens show for `CN1CCN(S(=O)(=O)c2ccc(NC(=O)COc3ccccc3)cc2)CC1`?
CHX counter: -1; Sm TGR inh: 2%; LmPK inhibitor: 0%; TbPYK inhibitor: 5%; Giardia FBPA inh: 1%; Shiga toxin inh: 44

Results for CC(=O)c1ccc(NC(=O)C2CCN(S(=O)(=O)c3cccs3)CC2)cc1 ?
CHX counter: 44*; Sm TGR inh: -4%; LmPK inhibitor: 7%; TbPYK inhibitor: -1%; Giardia FBPA inh: 1%; Shiga toxin inh: 44*
